# AMA1 RON2 block: qHTS for Inhibitors of AMA1-RON; Towards Development of Antimalarial Drug Lead: Primary Screen; Plasmodium falciparum AMA1 (3D7) - RON2 peptide interaction; AlphaScreen AMA1-biotinylated RON2 peptide binding; Potency, µM (top dose mostly 58.2 µM), inactives show at the highest dose activity change, negative = inhibition, hits mostly inhibitors; actives 0.2% (n = 360,000); AID 720542, 2013;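 further: 0% = vehicle wells and -100% = peptide control; nearly all actives have a fitted effect of over 45% in size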
#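 AMA1 (3D7) with his tag at 25 nM final met compounds first, then biotinylated RON2 peptide at 25 nM; detection used donor plus acceptor beads, 10 µg/mL apiece, read by AlphaScreen after 30 min at room temperature.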
# Pf growth 96h: Primary qHTS for delayed death inhibitors of the malarial parasite plastid, 96 hour incubation; AID 504834, 2011; actives 6.9% (n = 320,000); Potency, µM (series often up to 28.7 µM), for the others: at the highest dose activity change, negative = inhibition, most hits filed as inhibitors; P. falciparum luciferase reporter growth, 96 h; further: on the % scale 0 is the no-effect control and ±100 the full control effect
#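 Two-generation exposure (96 h) targets delayed-death phenotype. Reporter parasites carrying integrated firefly luciferase, in red cells at 2% hematocrit and 0.05% parasitemia final, kept at 37 C, 5% CO2; luminescence loss indicates inhibition.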
# Pf growth 48h: Primary qHTS for delayed death inhibitors of the malarial parasite plastid, 48 hour incubation; P. falciparum luciferase growth in erythrocytes, 48 h; Potency, µM (series often up to 28.7 µM), inactives show top-dose activity change, negative = inhibition, usual class: inhibitors; actives 5.9% (n = 310,000); AID 504832, 2011; further: on the % scale 0 is the no-effect control and ±100 the full control effect
#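 A one-generation exposure of luciferase-tagged malaria parasites in RPMI 1640/Albumax erythrocyte culture, 37 C and 5% CO2. Inhibition is inferred from decreased luminescence after adding detection reagent.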
# SARS PLP yeast: qHTS of Yeast-based Assay for SARS-CoV PLP; S. cerevisiae expressing SARS-CoV PLpro, growth rescue; Potency, µM (titrated, usually from 32.9 µM), for the others: top-dose activity, positive = growth rescue, hits mostly activators; actives 0.19% (n = 330,000); calls by dose curve; further: 0% is about no effect; nearly all actives have a fitted effect of over 55% in size
# * hit, by the source's call; i = inactive; ? = inconclusive; / = no result given; [ ] = dose if it differs, or a comment. Shown are actives, neighbours in structure and some others; about 9.4% of the full set was active somewhere. Unless noted, the call rests on the fitted dose curve; in most records, active means well fitted curve in the direction sought with a large enough effect; inconclusive means small, poorly fitted or top-dose-only effect, or another doubt; inactive means no such curve, though single readings can be large; an effect the other way counts as inactive or inconclusive. Potency means the concentration at half of the fitted maximal effect.
SMILES,AMA1 RON2 block,Pf growth 96h,Pf growth 48h,SARS PLP yeast
O=C(Nc1nc2c(F)cc(F)cc2s1)C1CCN(C(=O)c2ccc(F)cc2)CC1,8%,117%,91%,-6%
O=C(O)c1cn(-c2ccccc2)nc1-c1cccnc1,-6%,/,/,4%
COc1ccccc1NS(=O)(=O)c1cc(C)ccc1C,1%,/,0%,1%
Brc1ccc(CSc2ccc3nnc(-c4ccccn4)n3n2)cc1,-17%,2.9µM*,2.6µM*,-11%
CC[C@H](C)[C@H]1O[C@]2(CC[C@@H]1C)C[C@@H]1C[C@@H](C/C=C(\C)[C@H](O[C@@H]3C[C@H](OC)[C@H](O[C@@H]4C[C@H](OC)[C@@H](O)[C@H](C)O4)[C@H](C)O3)[C@@H](C)/C=C/C=C3\CO[C@@H]4[C@H](O)C(C)=C[C@@H](C(=O)O1)[C@]34O)O2,/,4.8µM*,1.2µM*,/
CCOC(=O)N1CCN(C(=O)CSc2nnc(-c3ccc(C)c(C)c3)o2)CC1,0%,9.3µM*,/,2%
Cc1cccc(-n2ncc3c(N4CCCC4)ncnc32)c1,-4%,/,i,-38%
O=C1CCc2cc(S(=O)(=O)N3CCCC3C(=O)N3CCN(c4ccccc4)CC3)ccc2N1 (centres undefined),-3%,3%,/,-6%
COc1ccc(C(=O)CC(=O)C(=O)Nc2ccc(C)c(C)c2)cc1,10%,12%,/,0%
Cc1c(NC(=O)c2c(F)cccc2F)c(=O)n(-c2ccccc2)n1C,-6%,-20%,8%,0%
CCOc1cc(/C=N/NC(=O)c2cc(C)n(-c3ccc(F)cc3)c2C)ccc1O,48%,-27%,0%,-1%
O=C(COc1ccccc1)N1CCN(c2nnc(-c3ccccc3)c3ccccc23)CC1,3%,10µM*,?,3%
COc1ccc(CCCc2nnc(SCC(=O)Nc3ccc(C)c(C)c3)o2)cc1,1%,-13%,/,-4%
Cc1ccc(-c2cc3nc(-c4ccccc4)cc(N4CCC5(CC4)OCCO5)n3n2)cc1,45%,0.29µM*,8.3µM*,-32%
CCOC(=O)N1CCN(CC(=O)Nc2ccc(Oc3ccccc3)cc2)CC1,-1%,/,7.4µM*,1%
COc1ccc(S(=O)(=O)NCc2cccs2)cc1,-5%,-15%,/,6%
C=C(C)COc1ccc2c(C)c(CCC(=O)N3C[C@H]4C[C@@H](C3)c3cccc(=O)n3C4)c(=O)oc2c1,-8%,2.6µM*,?,-3%
COc1ccccc1Oc1ccc2c(c1)C(=O)N(c1cccc(O)c1)C2=O,-9%,66%,2.6µM*,-12%
Cc1cc(S(=O)(=O)N2CCCC2)ccc1OCC(=O)NC1CCCC1,-4%,28%,-1%,0%
CC(C)c1ccc(NS(=O)(=O)c2ccc3[nH]cc(C(=O)N4CCC(C(N)=O)CC4)c(=O)c3c2)cc1,-9%,-16%,0%,2%
COc1cccc(-n2c(SCC(=O)NCCC3=CCCCC3)nc3n[nH]c(C)c3c2=N)c1,55%,?,9.3µM*,2%
NC(=O)CCCCC(=O)OCCCc1cccs1,-16%,4.7µM*,-6%,-7%
O=[N+]([O-])c1ccc(N2CCN(S(=O)(=O)c3ccccc3)CC2)cc1NCCN1CCOCC1,?,9.3µM*,13µM*,0%
O=[N+]([O-])c1cccc(/C=N/Nc2nc(NCc3ccccc3)nc(N3CCOCC3)n2)c1O,-82%,?,6.6µM*,-1%
CS(=O)(=O)c1ccc(C(=O)OC2CCOC2=O)cc1[N+](=O)[O-] (centres undefined),7%,?,6.6µM*,2%
SMILES,AMA1 RON2 block,Pf growth 96h,Pf growth 48h,SARS PLP yeast
Cc1cc(C)nc(-n2ncc3c2CC(c2ccccc2)CC3=O)n1 (centres undefined),2%,?,-28%,?
CCCCCCCCC(=O)N1CCN(c2cc3c(cc2F)c(=O)c(C(=O)O)cn3CC)CC1,28%,?,?,2%
CCOC(=O)c1cc(C#N)c(SC)nc1C,-4%,?,15%,-1%
CCOC(=O)c1ccc(NC(=S)N(CCCN2CCN(CC)CC2)Cc2cccs2)cc1,22%,-3%,8.3µM*,1%
Cc1ccc2c(Cl)c(C(=O)NCC(c3ccco3)N3CCCC3)sc2c1 (centres undefined),-5%,?,?,-3%
COc1ccc(Cl)cc1Nc1nc(N)c2ccccc2n1,2%,?,9.3µM*,1%
N#C/C(=C(/O)CSc1nnc(Cc2cccs2)n1C1CCCCC1)c1nc2ccccc2[nH]1,41%,65%,6.6µM*,6%
O=C(C1CCN(c2nc3ccc(Br)cc3s2)CC1)N1CCC2(CC1)OCCO2,4%,4.7µM*,41%,6%
CS(=O)(=O)N(CC(O)CON=C1c2ccccc2-c2ccccc21)c1ccc(F)cc1 (centres undefined),20%,?,?,/
COC(=O)c1cccc(NC(=O)Cc2ccsc2)c1,11%,12%,15%,-5%
COc1ccc(Nc2nnc(SC(C(=O)Nc3ccc(OC)c(Cl)c3)c3ccccc3)s2)cc1 (centres undefined),-17%,9.3µM*,?,-13%
CCOC(=O)c1cc(-c2ccco2)nc2c1c(C)nn2-c1ccccc1,9%,14%,9.3µM*,7%
CC(=O)c1ccc(S(=O)(=O)NCCc2cn3ccc(C)cc3n2)cc1,4%,/,/,/
CCOC(=O)c1[nH]c(C)c(C)c1C,10%,12µM*,19%,-11%
O=C(CN1CCN(C(C(=O)Nc2ccc(Cl)cc2C(F)(F)F)c2ccccc2)CC1)NC1CC1 (centres undefined),2%,4.1µM*,3.3µM*,2%
CN(CC(O)COc1ccc(OCC(O)CN(C)C2CCCCC2)cc1)C1CCCCC1 (centres undefined),5%,35%,?,/
Cc1cccc(C2c3[nH]c4ccccc4c3CCN2C(=O)CN2CCOC2=O)n1 (centres undefined),-2%,?,28%,1%
O=C(Cn1nnc(-c2ccc(F)cc2)n1)Nc1cccc(S(=O)(=O)N2CCCC2)c1,-4%,13µM*,?,-6%
CSc1nc(C)c(C(=O)C[n+]2ccccc2C)cc1C#N,-18%,?,15µM*,1%
CCc1ccc(NC(=O)c2ccc(C3SCC(=O)N3CCc3ccccc3)cc2)cc1 (centres undefined),9%,?,/,0%
C=CCN1C(=O)/C(=c2\sc3nc(=O)c(Cc4ccccc4)nn3c2=O)c2ccccc21,-16%,-7%,0%,1%
CCc1nnc(NC(=O)C(NC(=O)c2ccccc2Cl)C(C)C)s1 (centres undefined),5%,3%,15%,5%
CCc1c(C)c2ccc(O)c(CN3CCCC3)c2oc1=O,27%,12µM*,?,1%
Cc1ccccc1-c1nc(Cc2ccc(Cl)cc2)no1,54%,-7%,35%,-6%
COc1ccccc1Nc1nc(-c2cccc([N+](=O)[O-])c2)nc2ccccc12,-7%,?,?,7%

# Screening data (PubChem)
